Test results from the supplement of paper PMC10127200.
Counter-ions that a name gives are not always drawn.

Key:
Experiment in all cases: Euclidean distance of Cell Painting phenotypic profile (signed KS, 77 features) to DMSO centroid (dimensionless distance); higher = stronger phenotypic change vs DMSO (phenoactivity)
Settings in all cases: 48 h; 5 or 10 uM (library dependent)
786-O = system: 786-O
Summary of the method: (§1)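 At 10 or 5 uM, as set by the library, and 0.1% DMSO final, compounds were applied for 48 h to five cancer lines and one healthy fibroblast line. Stained cells were imaged confocally at 20X in 9 fields per well, and Harmony extracted 77 features scored as signed Kolmogorov-Smirnov statistics against vehicle wells on the same plate. Profiles underwent plate-position correction, correlation weighting and replicate averaging at the top dose. Phenoactivity is the Euclidean distance from each such profile to the median vehicle profile.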

A549 = system: A549
Summary of the method: as §1

DU145 = system: DU145
Summary of the method: as §1

FB = system: FB
Summary of the method: as §1

HEPG2 = system: HEPG2
Summary of the method: as §1

OVCAR4 = system: OVCAR4
Summary of the method: as §1

Compound | Euclidean distance (786-O) | Euclidean distance (A549) | Euclidean distance (DU145) | Euclidean distance (FB) | Euclidean distance (HEPG2) | Euclidean distance (OVCAR4)
O=c1[nH]c2ccccc2n1C1CCN(CCCC(c2ccc(F)cc2)c2ccc(F)cc2)CC1 [Pimozide] | 1.83 | 3.09 | 1.3 | 1.12 | 0.874 | 0.955
O=[N+]([O-])/C=C/c1ccc2c(c1)OCO2 | 4.42 | 2.25 | 0.868 | 2.39 | 0.782 | 2.34
Cc1ccc(/N=C/N(C)/C=N/c2ccc(C)cc2C)c(C)c1 [Amitraz] | 0.966 | 0.885 | 0.902 | 0.718 | 0.47 | 0.684
C#C[C@]1(OC(=O)CCCCCC)CC[C@H]2[C@@H]3CCC4=CC(=O)CC[C@@H]4[C@H]3CC[C@@]21C [Norethisterone Enanthate] | 2.37 | 2.5 | 3.85 | 1.34 | 2.23 | 1.22
CN1[C@@H]2CC[C@H]1C[C@@H](OC(=O)[C@H](CO)c1ccccc1)C2 [Hyoscyamine] | 0.984 | 0.92 | 0.681 | 0.505 | 0.646 | 1.31
CC1(C)S[C@@H]2[C@H](N)C(=O)N2[C@H]1C(=O)O [6-Aminopenicillanic acid] | 1.51 | 0.648 | 1.01 | 0.903 | 0.75 | 1.5
CN1[C@@H]2CC[C@H]1C[C@@H](OC(=O)C(CO)c1ccccc1)C2 (some centres not stated) [Atropine] | 0.688 | 1.55 | 1.19 | 1 | 2.2 | 1.89
O=C1CC[C@@]2(O)[C@H]3Cc4ccc(O)c5c4[C@@]2(CCN3CC2CC2)[C@H]1O5 [Naltrexone HCl] | 1.26 | 0.818 | 0.868 | 0.982 | 1.84 | 1.99
Cc1cc(C(C#N)c2ccc(Cl)cc2)c(Cl)cc1NC(=O)c1cc(I)cc(I)c1O (configuration not stated) [Closantel] | 1.21 | 0.707 | 0.758 | 0.654 | 0.749 | 0.648
N=C(N)NN [Aminoguanidine hydrochloride] | 0.96 | 1.11 | 0.602 | 0.888 | 0.598 | 0.998
CC[C@H](C)[C@@H]([C@@H](CC(=O)N1CCC[C@H]1[C@H](OC)[C@@H](C)C(=O)N[C@H](C)[C@@H](O)c1ccccc1)OC)N(C)C(=O)[C@@H](NC(=O)[C@@H](NC)C(C)C)C(C)C [Monomethyl auristatin E (MMAE)] | 3.13 | 2.69 | 4.69 | 2.93 | 3.85 | 3.16
O=C1C=C2C=C[C@@H]3C[C@@]2(O1)[C@H]1CCCCN31 [Securinine] | 0.99 | 1.25 | 1.42 | 1.78 | 1.08 | 1.74
C=CC(=O)N[C@H]1C=C(C)c2c(-c3cnc4ccccc4c3)c3c(N)ncnc3n2C1 | 1.49 | 1.6 | – | 1.95 | 1.26 | 1.39
Cc1cccc([C@H](C)c2c[nH]cn2)c1C [Dexmedetomidine] | 0.401 | 0.732 | 0.547 | 0.876 | 0.546 | 1.12
COc1ccc2[nH]cc(CCN)c2c1 [5-Methoxytryptamine] | 0.978 | 0.912 | 0.758 | 1.38 | 0.952 | 0.882
C[C@]12CCC(=O)C[C@@H]1CC[C@@H]1[C@@H]2CC[C@]2(C)[C@@H](O)CC[C@@H]12 [Dihydrotestosterone(DHT)] | 1.54 | 0.944 | 0.925 | 0.775 | 0.429 | 0.677
Cc1cccc(C)c1NC(=O)CN1CCCC1=O [Nefiracetam] | 1.15 | 0.499 | – | 0.708 | 1.11 | 1.2
CN1C(=O)CCS(=O)(=O)C1c1ccc(Cl)cc1 (configuration not stated) [Chlormezanone] | 1.52 | 0.681 | – | 0.695 | 0.59 | 1.23
O=C(O)c1nn(Cc2ccc(Cl)cc2Cl)c2ccccc12 [Lonidamine] | 0.877 | 1.12 | – | 1.09 | 0.957 | 1.52
Cc1ccccc1-n1c(CF)nc2ccc(N)cc2c1=O [Afloqualone] | 0.926 | 0.643 | 0.714 | 1.21 | 0.422 | 0.949
C[C@]12CCC(=O)C(O)=C1CC[C@@H]1[C@@H]2CC[C@]2(C)C(=O)CC[C@@H]12 [Formestane] | 1.02 | 0.913 | – | 1.08 | 0.763 | 0.703
COC1=C[C@@H]2[C@@H]3Cc4ccc(OC)c(O)c4[C@]2(CCN3C)CC1=O [Sinomenine] | 0.934 | 0.651 | – | 0.89 | 0.668 | 0.854
C[C@H]1CNCCc2ccc(Cl)cc21 [Lorcaserin HCl] | 1.56 | 0.972 | 1.3 | 0.956 | 1.2 | 0.917
Cc1cc(SCc2sc(-c3ccc(C(F)(F)F)c(F)c3)nc2C)ccc1OCC(=O)O | 0.634 | 1.17 | 0.823 | 1.08 | 2.24 | 0.807

Compound | Euclidean distance (786-O) | Euclidean distance (A549) | Euclidean distance (DU145) | Euclidean distance (FB) | Euclidean distance (HEPG2) | Euclidean distance (OVCAR4)
C[C@@H]1[C@H](O)[C@@H](C)/C=C/C=C/CC/C=C/C=C/C=C/C=C/[C@H](O[C@H]2O[C@@H](C)[C@H](O)[C@@H](N)[C@H]2O)C[C@@H]2O[C@](O)(C[C@@H](O)[C@H](O)CC[C@@H](O)C[C@@H](O)C[C@@H](O)CC(=O)O[C@H]1C)C[C@H](O)[C@H]2C(=O)O [Nystatin (Fungicidin)] | 1.05 | 1.12 | 1.4 | 0.85 | 1.2 | 1.06
c1ccc2c(c1)Nc1ccccc1S2 [Phenothiazine] | 0.657 | 0.876 | 0.829 | 1.1 | 1.4 | 0.881
C[C@]12CC[C@H](O)C[C@@H]1CC[C@@H]1[C@@H]2CC[C@]2(C)C(=O)CC[C@@H]12 [Epiandrosterone] | 1.32 | 1.2 | 0.784 | 1.34 | 0.785 | 0.989
C=CC[C@]1(O)CC[C@H]2[C@@H]3CCC4=CC(=O)CCC4=C3C=C[C@@]21C [Altrenogest] | 1.11 | 2.59 | – | 1.16 | 0.983 | 1.02
CCOC(=O)c1cncn1[C@H](C)c1ccccc1 [Etomidate] | 2.62 | 1.77 | 2.36 | 2.6 | 1.08 | 1.9
Cc1cccc(C(C)c2c[nH]cn2)c1C (configuration not stated) [Medetomidine HCl] | 0.819 | 0.591 | 0.87 | 0.682 | 0.602 | 1.07
COc1cc([C@@H]2c3cc4c(cc3[C@H](O)[C@H]3COC(=O)[C@@H]23)OCO4)cc(OC)c1OC [Picropodophyllin (PPP)] | 3.35 | 2.64 | 4.34 | 2.74 | 3.95 | 3.14
CO[C@]12C[C@@H](COC(=O)c3cncc(Br)c3)CN(C)[C@@H]1Cc1cn(C)c3cccc2c13 [Nicergoline] | 1.37 | 0.701 | – | 0.963 | 0.72 | 0.762
COc1ccc(C(CN(C)C)C2(O)CCCCC2)cc1 (configuration not stated) [Venlafaxine] | 0.992 | 0.49 | – | 0.691 | 0.558 | 1.02
CC[C@@]1(O)C(=O)OCc2c1cc1n(c2=O)Cc2cc3ccccc3nc2-1 [Camptothecin] | 3.86 | 3.88 | – | 4.14 | 2.87 | 3.96
COC(=O)C[C@](O)(CCC(C)(C)O)C(=O)O[C@@H]1C(OC)=C[C@]23CCCN2CCc2cc4c(cc2[C@H]13)OCO4 [Harringtonine] | 3.42 | 3.22 | 4.37 | 3.78 | 3.46 | 3.73
N#C[C@H](O[C@@H]1O[C@H](C(=O)O)[C@@H](O)[C@H](O)[C@H]1O)c1ccccc1 [Laetrile] | 0.989 | 0.766 | – | 0.899 | 0.702 | 1.45
CCCCCc1cc(O)cc(O)c1 [Olivetol] | 1.12 | 0.742 | 0.801 | 0.7 | 0.393 | 0.946
COc1cc(C)[nH]c(=O)c1CNC(=O)c1c(C)n([C@H](C)C2CCN(CC(F)(F)F)CC2)c2ccccc12 | 1.35 | 1.09 | – | 1.42 | 0.588 | 0.987
C[C@]12CC[C@H]3[C@@H](CC[C@@]45O[C@@H]4C(O)=C(C#N)C[C@]35C)[C@@H]1CC[C@@H]2O [Trilostane] | 1.94 | 1.35 | – | 0.851 | 1.01 | 1.12
CCCCCCCCC(=O)NCc1ccc(O)c(OC)c1 [Nonivamide] | 1.37 | 0.987 | – | 0.925 | 0.607 | 1.31
COc1ccc(C(=O)N2CCCC2=O)cc1 [Aniracetam] | 0.962 | 1.09 | – | 1.01 | 0.635 | 1.07
CCN1C[C@]2(OC(=O)c3ccccc3NC(C)=O)CC[C@H](OC)[C@@]34[C@@H]2C[C@@H]([C@@H]13)[C@@]1(O)C[C@H](OC)[C@H]2C[C@@H]4[C@]1(O)[C@H]2OC [Lappaconitine] | 0.914 | 0.59 | – | 1.1 | 0.579 | 1.35
O=C(CC1NCCCC1O)Cn1cnc2cc(Br)c(Cl)cc2c1=O (configuration not stated) [Halofuginone] | 3.67 | 3.22 | – | 3.62 | 3.81 | 3.65
CC(C)(O)C(Cl)(Cl)Cl [Chlorobutanol] | 1.34 | 1.04 | 1.02 | 0.61 | 0.725 | 2
CC(=O)c1c(O)cc(C)oc1=O [Sodium dehydroacetate] | 0.865 | 0.572 | – | 0.998 | 0.348 | 0.896
O=c1cccc2n1C[C@@H]1CNC[C@H]2C1 [Cytisine] | 1.35 | 0.65 | – | 1.05 | 1.09 | 2.07
CN1CCCCC1Cn1cc(C(=O)c2cc([N+](=O)[O-])ccc2I)c2ccccc21 (configuration not stated) | 0.823 | 1.18 | 1.02 | 1.47 | – | 1.19
